Here are results for 19 molecules from PubChem BioAssay (NCATS).

The nature of test [1]: qHTS for Inhibitors of the Functional Ribonucleoprotein Complex (vRNP) of Lassa (LASV) Arenavirus: LASV Primary Screen - GLuc reporter signal (AID 1347082; calls by dose curve; tested in HEK293 reporter line; also: series mostly up to about 57 µM; nearly all actives have a fitted effect of over 60% in size). In general terms: In qHTS, concentration-response curves come from the screen itself.
Test [2] in a line: qHTS for Inhibitors of the Functional Ribonucleoprotein Complex (vRNP) of Lassa (LASV) Arenavirus: Viability assay - alamar blue signal for LASV Primary Screen (AID 1347083; calls by dose curve; tested in HEK293 reporter line; also: series mostly up to about 57 µM; nearly all actives have a fitted effect of over 80% in size).
A short description of test [3]: qHTS for Inhibitors of the Functional Ribonucleoprotein Complex (vRNP) of Lymphocytic Choriomeningitis Arenaviruses (LCMV): Viability assay - alamar blue signal for LCMV Primary Screen (AID 1347085; calls by dose curve; tested in HEK293 reporter line; also: series mostly up to about 57 µM; nearly all actives have a fitted effect of over 80% in size).
Test [4] addresses Nucleoprotein (Lymphocytic choriomeningitis virus (strain Armstrong)) (UniProt P09992). Briefly: qHTS for Inhibitors of the Functional Ribonucleoprotein Complex (vRNP) of Lymphocytic Choriomeningitis Arenaviruses (LCMV): LCMV Primary Screen - GLuc reporter signal (AID 1347086; calls by dose curve; also: series mostly up to about 57 µM; nearly all actives have a fitted effect of over 70% in size).
Test [5] can be described thus: qHTS of pediatric cancer cell lines to identify multiple opportunities for drug repurposing: Primary screen for TC32 cells (AID 1347089). Also: nearly all actives have a fitted effect of over 60% in size. The method, boiled down:
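Measured quantity: luminescence from CellTiter-Glo, reflecting metabolically active TC32 cells following 48 h of compound. Curves came straight from multi-point titrations, with 8 or 11 points in primary and 11 in confirmatory screening.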

Test [6] is described as follows: qHTS of pediatric cancer cell lines to identify multiple opportunities for drug repurposing: Primary screen for DAOY cells (AID 1347090). Also: series mostly up to about 46 µM; nearly all actives have a fitted effect of over 55% in size. In short, it runs like this: (§1)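 Viability measured as metabolically active cells via CellTiter-Glo luminescence following 48 hours of compound exposure, 11-point dilutions in confirmatory testing. 500-1,000 cells/well plated 5 hours before dosing; controls were DMSO and 2.3 µM bortezomib.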

The nature of test [7]: qHTS of pediatric cancer cell lines to identify multiple opportunities for drug repurposing: Primary screen for A673 cells (AID 1347092). Also: nearly all actives have a fitted effect of over 45% in size. In short, it runs like this:
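Cells are plated, rested 5 h, dosed by pintool, incubated 48 h, then lysed with CellTiter-Glo and read by luminescence. DMSO is the neutral control; bortezomib at 2.3 uM final is the positive control.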

Test [8] in a line: qHTS of pediatric cancer cell lines to identify multiple opportunities for drug repurposing: Primary screen for SK-N-MC cells (AID 1347093). Also: potency is read from the fitted curve at half-maximal effect. The method, boiled down: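 Metabolically active cells were quantified by ATP-dependent luminescence (CellTiter-Glo, 15 min at room temperature) following 48 h treatment. Cells had been plated at 500-1,000 per well and settled for 5 h beforehand.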

The nature of test [9]: qHTS of pediatric cancer cell lines to identify multiple opportunities for drug repurposing: Primary screen for SJ-GBM2 cells (AID 1347091). In short, it runs like this:
as §1

Inconclusive results are not listed. Calls of active or inactive are those of the source. Unless noted, calls follow the shape of the dose curve; as a rule, active = well fitted curve in the direction sought with a large enough effect; inconclusive = small, poorly fitted or top-dose-only effect, or another doubt; inactive = no such curve, though single readings can be large; an effect the other way counts as inactive or inconclusive.

Sequence of Nucleoprotein (Lymphocytic choriomeningitis virus (strain Armstrong)) (P09992 whole entry, looked up): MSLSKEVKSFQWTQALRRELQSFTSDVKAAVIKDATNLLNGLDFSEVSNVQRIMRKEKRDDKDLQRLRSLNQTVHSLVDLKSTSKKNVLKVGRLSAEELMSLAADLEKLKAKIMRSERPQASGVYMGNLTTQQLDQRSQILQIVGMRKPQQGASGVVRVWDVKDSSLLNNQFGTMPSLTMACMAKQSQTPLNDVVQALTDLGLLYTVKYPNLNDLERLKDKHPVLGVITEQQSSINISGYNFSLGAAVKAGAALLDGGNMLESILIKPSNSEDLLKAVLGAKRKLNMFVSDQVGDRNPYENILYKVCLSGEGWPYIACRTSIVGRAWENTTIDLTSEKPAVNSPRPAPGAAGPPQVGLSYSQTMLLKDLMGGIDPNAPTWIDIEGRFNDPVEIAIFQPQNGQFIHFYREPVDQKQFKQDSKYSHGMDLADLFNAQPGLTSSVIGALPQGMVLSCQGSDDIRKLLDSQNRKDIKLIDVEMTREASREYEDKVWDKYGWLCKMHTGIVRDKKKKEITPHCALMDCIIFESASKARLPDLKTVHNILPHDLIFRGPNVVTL

As to `O=c1oc2ccccc2c(O)c1Cc1c(O)c2ccccc2oc1=O`, the Potency entry in test [1], in test [2], in test [3], in [4], in test [5] and in [6] was “inactive” each time. Besides, the Potency result in test [7] is “inactive”. Moreover, the Potency in test [8] is 15 µM (active).

With `CCO/C([O-])=N/c1c[n+](N2CCOCC2)no1`, the Potency result in [1], in test [2], in test [3] and in [4] was “inactive” each time.

As for `O=C1c2ccccc2C(=O)c2c1ccc(O)c2O`, the Potency entry in test [1], in test [2], in [3] and in test [4] was “inactive” throughout.

For the molecule `C[C@H]1C[C@@H]2[C@H]([C@@H](O)C[C@@]3(C)[C@H]2CC[C@]3(O)C(=O)CO)[C@@]2(C)C=CC(=O)C=C12`, the Potency entry in test [1], in test [2], in [3] and in test [4] was “inactive” each time.

`CCc1cc2c(s1)-n1c(C)nnc1CN=C2c1ccccc1Cl`: the Potency entry in test [1], in test [2], in test [3], in [4], in test [5] and in test [9] was “inactive” in each case. Besides, in test [7], the Potency result was “inactive”.

With `c1ccc2c(CC3=NCCN3)cccc2c1`, the Potency result in test [1], in test [2], in [3] and in [4] was “inactive” throughout.

As for `CCCCCCCCCCC[C@@H](C[C@@H]1OC(=O)[C@H]1CCCCCC)OC(=O)[C@H](CC(C)C)NC=O`, the Potency entry in test [1], in test [2], in [3] and in [4] was “inactive” throughout.

On to `ClCCN1CCCC1`, for which the Potency result in [1], in test [2], in test [3], in [4], in [5] and in [9] was “inactive” each time. Further, the Potency entry in test [7] and in [8] was “inactive” each time.

In the case of `COc1ccc(-c2ccc3cc(C(=O)O)ccc3c2)cc1C12CC3CC(CC(C3)C1)C2`, the Potency result in test [1], in test [2], in test [3] and in test [4] was “inactive” in each case.

`O=C(O)Cc1cccc2ccccc12`: the Potency entry in [1], in [2], in test [3] and in test [4] was “inactive” each time.

With `O=C(O)c1ccc(=O)[nH]c1`, the Potency result in [1], in test [2], in [3], in test [4], in test [5] and in test [6] was “inactive” throughout. Also, the Potency entry in test [9], in test [7] and in test [8] was “inactive” throughout.

`CCC(C)C(C)(COC(N)=O)COC(N)=O` (configuration not stated): the Potency result in [1], in test [2], in test [3], in test [4], in test [5] and in [9] was “inactive” throughout. Also, the Potency entry in [7] and in test [8] was “inactive” throughout.

As to `NC1CCN(c2nc3c(cc2F)c(=O)c(C(=O)O)cn3-c2ccc(F)cc2F)C1` (configuration not stated), the Potency result in [1], in test [2], in test [3] and in [4] was “inactive” in each case.

For the molecule `CCCCC(CC)COC(=O)c1ccccc1O` (configuration not stated), the Potency result in [1], in [2], in [3] and in [4] was “inactive” each time.

Consider `CNCC(O)c1ccc(O)c(O)c1` (configuration not stated), for which the Potency result in test [1], in [2], in test [3] and in test [4] was “inactive” each time.

Take `NC(=O)NC(=O)Cc1ccccc1`: the Potency result in test [1], in [2], in test [3] and in [4] was “inactive” in each case.

With `CCN(CC)C(=O)[C@@H]1C=C2c3cccc4[nH]cc(c34)C[C@H]2N(C)C1`, in test [6], the Potency entry was “inactive”.

Take `C#CC(O)(C=CCl)CC` (configuration not stated): the Potency entry in test [8] was “inactive”.

`CN(C)CCc1c[nH]c2cccc(OP(=O)(O)O)c12`: the Potency entry in test [8] is “inactive”.
